Screens: PubChem, National Center for Advancing Translational Sciences (NCATS)
S2 tox – Viability Counterscreen for Primary qHTS for Inhibitors of ATXN expression. S2 cells (HEK-293 line with an ATXN2-luciferase reporter) viability, CellTiter-Fluor protease fluorescence, 24 h. Potency, µM (series often up to 56.7 µM), actives largely listed as cytotoxic. 400,000 tested, 0.49% active; also: nearly all actives have a fitted effect of over 40% in size
TGFb SMAD3 inh – qHTS for Inhibitors of TGF-b | HepG2 CAGA-GFP TGF-b/SMAD3 reporter, GFP fluorescence, 18 h; TGF-beta stimulated, 500 pg/mL final | Potency, µM (highest dose often 46.1 µM), without a hit: at the top dose activity, negative = inhibition, most hits filed as inhibitors | 410,000 tested, 1.2% active | AID 588855, 2011; also: % is scaled to controls: 0 for no effect and ±100 for the full control effect; nearly all actives have a fitted effect of over 65% in size
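GFP signal (ex488/em500-530) from TGF-beta-stimulated HEPG2 CAGA-GFP cells, 500 pg/mL final, 18 h at 37 degrees C in DMEM plus 1% FBS, normalized to unstimulated and DMSO-stimulated controls.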
VP16 counter – VP16 counterscreen qHTS for inhibitors of ROR gamma transcriptional activity | Drosophila S2 Gal4-VP16 UAS-luciferase, luminescence, 20 h | Potency, µM (highest dose often 53.6 µM), without a hit: at the top dose activity, negative = inhibition, hits mostly inhibitors | 310,000 tested, 3.5% active | AID 2546, 2010;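 also: Gal4-VP16 expression switched on by copper sulfate through the metallothionein promoter; % is scaled to controls: 0 for no effect and ±100 for the full control effect; nearly all actives have a fitted effect of over 50% in size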
ATXN2 expr inh – Primary qHTS for Inhibitors of ATXN expression; HEK-293 ATXN2-luciferase reporter, luminescence, 24 h; Potency, µM (titrated, usually from 57 µM), for inactives: at the top dose activity change, negative = inhibition, most hits filed as inhibitors; 360,000 tested, 0.72% active; AID 1745845, 2022; also: % is scaled to controls: 0 for no effect and ±100 for the full control effect; nearly all actives have a fitted effect of over 55% in size
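ATXN2-luciferase reporter cells (luciferase flanked by upstream and downstream ATXN2 gene portions) were treated 24 h at 37 °C with compounds at up to 57 uM. SteadyGlo luminescence gave expression; GF-AFC fluorescence gave viability.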
RORg inh – qHTS for inhibitors of ROR gamma transcriptional activity; Nuclear receptor ROR-gamma (Mus musculus), P51450; Drosophila S2 Gal4-RORgamma UAS-luciferase reporter, 20 h; Potency, µM (doses to about 53.6 µM), without a hit: top-dose activity change, negative = inhibition, most hits filed as inhibitors; 310,000 tested, 5.4% active; AID 2551, 2010; also: % is scaled to controls: 0 for no effect and ±100 for the full control effect; nearly all actives have a fitted effect of over 60% in size
Target sequence (P51450 whole entry, looked up, the tested form may be a part): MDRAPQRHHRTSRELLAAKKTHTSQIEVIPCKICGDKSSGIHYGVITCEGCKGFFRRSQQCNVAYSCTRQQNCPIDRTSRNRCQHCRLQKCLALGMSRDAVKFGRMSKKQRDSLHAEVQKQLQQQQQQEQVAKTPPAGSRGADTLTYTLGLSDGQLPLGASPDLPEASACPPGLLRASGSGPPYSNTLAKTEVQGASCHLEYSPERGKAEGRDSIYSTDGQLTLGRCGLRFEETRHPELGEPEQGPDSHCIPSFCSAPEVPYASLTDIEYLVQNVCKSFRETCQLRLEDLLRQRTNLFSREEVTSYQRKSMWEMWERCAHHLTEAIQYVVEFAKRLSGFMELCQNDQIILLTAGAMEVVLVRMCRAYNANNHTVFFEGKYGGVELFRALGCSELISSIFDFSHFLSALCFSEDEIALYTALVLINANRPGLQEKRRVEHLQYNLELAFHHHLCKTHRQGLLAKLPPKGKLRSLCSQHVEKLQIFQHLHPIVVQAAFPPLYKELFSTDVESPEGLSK
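Read-out: Photinus luciferase luminescence; inhibitors lower reporter signal. Insect Schneider cells with Gal4-ROR gamma fusion under metallothionein promoter, UAS reporter; 700 uM final copper sulfate induction, 20 hr, ambient temperature.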
HepG2 viability – qHTS for Inhibitors of TGF-b: Cytotox Counterscreen; HepG2 CAGA-GFP viability, ATP luminescence, 18 h; Potency, µM (top dose mostly 46.1 µM), inactives show at the top dose activity change, negative = cytotoxicity, actives largely listed as cytotoxic; 410,000 tested, 0.76% active; AID 588856, 2011
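CellTiter-Glo luminescence gave cytotoxicity after 18 hours at 37 degrees C. The cells were HepG2 CAGA-GFP in 1% FBS DMEM, stimulated with 500 pg/mL TGF-beta after compound addition. %Activity was normalised to no-cell wells (complete cell-killing) and DMSO (no toxicity), and curves were fitted and classified.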
Numbers without * were called inactive; [ ] = another dose, or the depositor's remark. This is a sample that favours compounds with a hit; in the whole collection about 6.1% have one here. Calls follow the shape of the dose curve; as a rule, active = well fitted curve in the direction sought with a large enough effect; inconclusive = small, poorly fitted or top-dose-only effect, or another doubt; inactive = no such curve, though single readings can be large; an effect the other way counts as inactive or inconclusive. Potency is read from the fitted curve at half-maximal effect.

`CCCCCc1cc(=O)oc2c(C(CCN3CCCC(C)C3)c3ccc(N(C)C)cc3)c(OC)cc(OC)c12` (configuration not stated) gave TGFb SMAD3 inh inconclusive, VP16 counter -4%, ATXN2 expr inh inconclusive, RORg inh -11% and HepG2 viability -76%.
C(=N\Nc1nc2ccccc2[nH]1)/c1ccc2c(c1)OCO2 was read as S2 tox inactive, TGFb SMAD3 inh inconclusive, VP16 counter inconclusive, ATXN2 expr inh 12%, RORg inh 13µM* and HepG2 viability -54%.
COc1ccc(NS(=O)(=O)c2ccc(O)c(NC(=O)c3ccc(S(=O)(=O)N4CCCCCC4)cc3)c2)cc1 was read as S2 tox inconclusive, TGFb SMAD3 inh -9%, VP16 counter -7%, ATXN2 expr inh -8%, RORg inh 5% and HepG2 viability -25%.
For COc1cc(/C=N/NC(=O)c2cc(-c3cccn3C)n[nH]2)cc(OC)c1OC the results were S2 tox inactive, TGFb SMAD3 inh 35%, VP16 counter 12%, ATXN2 expr inh -9%, RORg inh inconclusive and HepG2 viability -20%.
`COC(=O)c1ccc2nc(-c3ccco3)c(Cc3cccc(Cl)c3)n2c1` gave S2 tox inactive and ATXN2 expr inh -1%.
For C=C1C(=O)O[C@@H]2[C@H]1[C@@H](OC(=O)/C(C)=C/C)C/C(C)=C\C(=O)/C=C(\C)[C@@H]2O the results were S2 tox 10µM*, TGFb SMAD3 inh 7.1µM*, VP16 counter 11µM*, ATXN2 expr inh 6.3µM*, RORg inh inconclusive and HepG2 viability 11µM*.
Screening CN(C)c1ccc(/C=C/c2cc3ccccc3c[n+]2C)cc1 returned TGFb SMAD3 inh 10µM* and HepG2 viability -27%.
O=C(O)c1ccc(O)c2ncccc12 was read as S2 tox inactive, TGFb SMAD3 inh -16%, ATXN2 expr inh 19% and HepG2 viability -15%.
CC(=NNC(=S)N1CCCCCC1)c1cccc2cccnc12 was read as S2 tox inconclusive, TGFb SMAD3 inh 2.2µM*, ATXN2 expr inh inconclusive and HepG2 viability 14%.
CCNc1nc2c(c(=O)n(C)c(=O)n2C)n1Cc1ccc(F)cc1 was read as S2 tox inactive, TGFb SMAD3 inh inconclusive, ATXN2 expr inh -26% and HepG2 viability -25%.
For Fc1ccc(NC(=S)Nc2ccccc2OC(F)F)cc1Cl the results were S2 tox inconclusive, TGFb SMAD3 inh inconclusive, VP16 counter inconclusive, ATXN2 expr inh -20%, RORg inh inconclusive and HepG2 viability -29%.
Screening COc1ccc2nc(NC(=O)CN(c3ccc(C)cc3)S(=O)(=O)c3c(C)nn(C)c3C)sc2c1 returned S2 tox inactive, TGFb SMAD3 inh inconclusive, VP16 counter 18µM*, ATXN2 expr inh -18%, RORg inh 0% and HepG2 viability -18%.
For Cc1ccccc1/C=N/Nc1nc2ccccc2c(=O)n1O the results were S2 tox inactive, TGFb SMAD3 inh 7%, VP16 counter inconclusive, ATXN2 expr inh 73%, RORg inh 7.1µM* and HepG2 viability -13%.
CSCC[C@H](NC(=O)[C@@H]1CCCN1C(=O)CNC(=O)[C@H](CCCCN)NC(=O)[C@H](Cc1cnc[nH]1)NC(=O)[C@H](CO)NC(=O)[C@H](CC(C)C)NC(=O)[C@H](CCCN=C(N)N)NC(=O)[C@@H]1CCCN1C(=O)[C@H](CCCN=C(N)N)NC(=O)[C@@H]1CCC(=O)N1)C(=O)N1CCC[C@H]1C(=O)N[C@@H](Cc1ccccc1)C(=O)O was read as VP16 counter -10% and RORg inh -4%.
For COc1ccc(C2CC(c3cccs3)=NN2C(=S)Nc2ccccc2)cc1OC (configuration not stated) the results were S2 tox inactive, TGFb SMAD3 inh 17%, VP16 counter 2%, ATXN2 expr inh 4%, RORg inh 19% and HepG2 viability 0%.
CC(=O)N1CCc2cc(Br)cc(S(=O)(=O)N3CCN(c4cc(C)ccc4C)CC3)c21 was read as S2 tox inactive, TGFb SMAD3 inh -2%, ATXN2 expr inh 4% and HepG2 viability -3%.
For CN(C)c1ccc(/C=C/c2ccc3c4ccccc4ccc3[n+]2-c2ccccc2)cc1 the results were TGFb SMAD3 inh inconclusive, VP16 counter inconclusive, ATXN2 expr inh 1.1µM*, RORg inh 1.4µM* and HepG2 viability -57%.
Screening Cc1ccc(C(=O)NC(=S)/C=C2\N(C)c3ccccc3C2(C)C)cc1 returned S2 tox inconclusive, TGFb SMAD3 inh -27%, VP16 counter 5.6µM*, ATXN2 expr inh inconclusive, RORg inh 7.1µM* and HepG2 viability -25%.
C#C[C@]1(O)CC[C@@H]2[C@@H]3CCc4cc(O)ccc4[C@H]3CC[C@@]21C was read as ATXN2 expr inh -16%.
For CC(=O)Nc1ccc(Cl)c(C(N)=O)c1 the results were S2 tox inactive, TGFb SMAD3 inh inconclusive, VP16 counter 0%, ATXN2 expr inh 8%, RORg inh -6% and HepG2 viability -7%.
COc1cccc(-c2cc3nc(-c4ccccc4)cc(N4CCCC(O)C4)n3n2)c1 (configuration not stated) was read as S2 tox inactive, TGFb SMAD3 inh 13µM*, VP16 counter -27%, RORg inh 25% and HepG2 viability -32%.
CC(C)N1CCc2c(sc(NC(=O)c3ccc(S(=O)(=O)N4CCCCC4C)cc3)c2C(N)=O)C1 (configuration not stated) was read as S2 tox inconclusive, TGFb SMAD3 inh -4%, VP16 counter 14µM*, ATXN2 expr inh inconclusive, RORg inh inconclusive and HepG2 viability -41%.
For CC(=O)NC(=S)c1c(N)n(Cc2ccccc2)c(=O)n(C)c1=O the results were VP16 counter 2.8µM* and RORg inh 2.8µM*.
COc1ccc(NS(=O)(=O)c2cccc(NC(=O)c3ccc(S(=O)(=O)N4CCCCCC4)cc3)c2)cc1 was read as S2 tox inconclusive, TGFb SMAD3 inh 0%, VP16 counter 3.2µM*, ATXN2 expr inh inconclusive, RORg inh -52% and HepG2 viability -21%.
COc1cccc([C@@H]2Oc3ccc(Br)cc3C[C@H]2OC(=O)Nc2ccc(C)c(Br)c2)c1 was read as VP16 counter -23% and RORg inh -2%.
`CCCC[n+]1c(/C=C/c2ccc(N(C)C)cc2)sc2ccccc21` gave TGFb SMAD3 inh inconclusive and HepG2 viability -36%.
